The results in this text go back to ChEMBL document CHEMBL4513216, “Probing the Open Global Health Chemical Diversity Library for Multistage-Active Starting Points for Next-Generation Antimalarials” (ACS Infect Dis, 2020).

Out of some 69,000 compounds screened, about 8,600 (12%) showed an effect of 50% or more. Shown is part of a subset that was picked to be rich in strong results.

In this assay the test system is Plasmodium berghei. Description: Screen against P. berghei liver stage (PbLuc), transformed with Luciferase, at 10uM. The format is functional, HepG2. Particulars: tested at 10 uM.
With `OC(CN1CCN(Cc2cccnc2)CC1)c1cccs1` (stereo not drawn), the INHIBITION stood at 10.1%.
The figure for `Cn1nnc2c1C(COCc1ccccn1)CN(C(=O)c1cccs1)C2` (stereo not drawn) is 31.8%; for `COc1cc(CNCc2ccnc(N3CCCCC3)c2)cc(OC)c1` it is 80.9%; for `CCNC(=O)C1CCN(Cc2ccc(C(=O)Nc3nnc(C)s3)cc2)C1` (stereo not drawn) it is 57.35%.
The figure for `COCc1ccccc1C(=O)OCc1noc(C)n1` is 9.63%; for `COCCC(=O)N1CC[C@@H](N2CCOCC2)[C@@H]1Cc1ccccc1` it is 38.1%; for `O=C(C1CCCC1)N1CCC(c2n[nH]c3nccnc23)CC1` it is 51.5%.
Turning to `CC1(C(=O)N2CCOCC2)CNCCO1` (stereo not drawn), the INHIBITION was 6.9%.
In the case of `Cc1noc2nc3c(c(C(=O)/N=c4\[nH]ncs4)c12)CCC3`, the INHIBITION was 32.8%.
In the case of `CCc1cnc(C(C)NC(=O)N2CCCN(CC(F)F)CC2)s1` (stereo not drawn) it was -37.8%; in that of `COC(=O)COn1c(SC)nc2ccccc2c1=O`, 48%.
In the case of `COc1cccc(CNCc2c(C(C)C)nn(C)c2N(C)C)c1` it was 12.22%.
The figure for `Cc1noc(C)c1C(=O)NCC(C)N1CCc2ccccc21` (stereo not drawn) is 13.6%; for `Cc1ccccc1C(C(=O)N(C)CCc1cnn(C)c1)N(C)C` (stereo not drawn) it is 31.7%; for `CCOCCN1CCN(Cc2nc(C3CC3)no2)CC1CC` (stereo not drawn) it is 38.7%.
Consider `Cc1n[nH]c(CCC(=O)N2CCOC(Cc3ccccc3)C2)c1C` (stereo not drawn), for which the INHIBITION is 7.19%.
In the case of `CCC(=O)N1CCCCC1c1nc(N(C)C)ncc1-c1cc(C)no1` (stereo not drawn) it was 22.5%; in that of `Cc1nc(CN(C)C2CCN(CC3CCCC3)C2)no1` (stereo not drawn), -22.9%.
The figure for `CCCS(=O)(=O)N1CCN(c2ccnc(N3CCCCC3)n2)CC1` is 59.8%; for `O=C(CCn1cncn1)NCC1CCCC1` it is 63.8%.
The figure for `CC(C)Nc1ncc(-c2ccncc2)c([C@@H]2CCCO2)n1` is 11.8%.
Turning to `Cc1c2ncn(CC(=O)NC(C)C)c(=O)c2nn1C`, the INHIBITION was 48.5%.
The figure for `CN(C)c1nc2c(c(=O)[nH]1)CCN(C(=O)c1cccc3nccnc13)C2` is 6.8%; for `Cc1nc(CN2CCCCC2Cn2cncn2)nc2ccccc12` (stereo not drawn) it is 51.3%.
In the case of `CC(C)=CCC/C(C)=C/CN1CCN(C)C2(CCNC(=O)CC2)C1` (stereo not drawn) it was 67.5%; in that of `CCOC(=O)[C@H]1[C@@H](O)C(=O)N(C)C12CCN(C(=O)OC)CC2`, 29.8%; in that of `CCOc1ncccc1NC(=O)c1ccc(C)s1`, 23.2%.
In the case of `Cn1nccc1C(=O)N1CCC2(CC1)COC(COc1ccccn1)C2` (stereo not drawn) it was 8.64%; in that of `N#CCCCOc1cccc(CN2CCCC2c2ccc[nH]2)c1` (stereo not drawn), 43.1%.
Turning to `CC(Cn1cc(Cl)cn1)C(=O)Nc1ccc(CN2CCCCCC2)cc1` (stereo not drawn), the INHIBITION is given as 10.9%.
For `Cc1ccn(CCC(=O)NCc2ccc(C)o2)n1`, the INHIBITION amounted to 27.5%.
In the case of `Cc1ccc(CN2CCOCC3(C2)CN(c2ccc(C)s2)C(=O)CO3)o1` (stereo not drawn) it was 64.2%.
As for `Cc1nc(N(C)C)nc2c1COCC21CCN(C(=O)NCC(C)C)C1` (stereo not drawn), the INHIBITION was -43.8%.
In the case of `Cc1cnn(CC2CCCN2Cc2nc(C)c3ccccc3n2)c1` (stereo not drawn), the INHIBITION amounted to 53%.
As for `c1ccc(CO[C@@H]2CN(Cc3nccs3)[C@@H]3COC[C@@H]32)nc1`, the INHIBITION is 59.3%.
Take `CNc1nc2c(c(C(=O)N3CCCC3)n1)CN(Cc1ccco1)CC2`: the INHIBITION came out at 17.2%.
The figure for `CCN(C)c1ncnc2c1CCN(Cc1ccsc1)CC2` is -14.1%; for `N#Cc1cccc(C(=O)N2CCC(Nc3cccnn3)CC2)c1` it is 15.5%.
In the case of `CCNC(=O)[C@@H]1C[C@H](N)CN1C(=O)Cc1cc(C)ccc1C` it was -1.91%; in that of `CC1CCN(CCNC(=O)C2CCN(C(=O)C3CC3)CC2)CC1`, -8.23%; in that of `COc1cccc(S(=O)(=O)CCN2CCCCC2)c1`, -11.1%.
The figure for `Cn1cccc1CN1CCC2(CC1)CN(c1ccccc1)C(=O)CO2` is -19.5%; for `O=C(c1ccoc1)N1CCOC2(COCCN(c3ncccn3)C2)C1` (stereo not drawn) it is 46.6%; for `Cn1cc(N2CC3(COCCN(Cc4ccccn4)C3)OCC2=O)cn1` (stereo not drawn) it is -8.54%.
Consider `O=C1CC(c2cccs2)c2cnn(C3CCCC3)c2N1` (stereo not drawn), for which the INHIBITION was 14.4%.
In the case of `Cc1ccn(-c2ccnc(N3CCC(N4CCCCC4)CC3)n2)n1` it was -13%; in that of `O=C1O[C@@H]2CN(Cc3cc4ccccc4s3)C[C@@H]2N1Cc1ccccn1`, 36.5%.
On to `CC(Cc1cncs1)Nc1ncnc2cccc(F)c12` (stereo not drawn), for which the INHIBITION is 66.9%.
With `O=C(NCCN1CCC(c2cccs2)CC1)c1ccccc1C(F)(F)F`, the INHIBITION is 40.9%.
As for `CNc1ncccc1CN1CCN(C)CC(C(=O)N(C)C)C1` (stereo not drawn), the INHIBITION turned out to be 0.696%.
In the case of `COC(=O)C1=C(C)N=C2SCC(=O)N2C1c1cnn(C)c1C` (stereo not drawn) it was 22.6%.
Consider `Cc1cccc(COC[C@@H]2CC[C@H]3[C@H](CCN3Cc3ccco3)O2)n1`, for which the INHIBITION came out at 43.5%.
Turning to `CN1CCCC1c1ccc(C(=O)N2CCc3ccccc3C2)s1` (stereo not drawn), the INHIBITION was determined as 66.9%.
In the case of `Cc1n[nH]c(C)c1CC(=O)NCCc1ccccc1` it was 52.5%; in that of `Cc1nc(NCC(O)CN2CCCCCC2)c2c(C)noc2n1` (stereo not drawn), 15.7%.
Take `c1cncc(-c2noc(CN3CCn4c(nnc4C4CC4)C3)n2)c1`: the INHIBITION is reported as 15.66%.
The figure for `c1ccc(CN2CCOC3(COCCN(c4ncccn4)C3)C2)nc1` (stereo not drawn) is 20.1%.
For `Cc1c(C(=O)N2CCCC(n3nnc4cc(F)ccc43)C2)cnn1C` (stereo not drawn), the INHIBITION stood at 2.71%.
In the case of `Cc1occc1C(=O)N1CCC(C(O)c2ccc(Cl)cc2)CC1` (stereo not drawn), the INHIBITION was -49.3%.
In the case of `c1csc(CN2C[C@@H](n3cccn3)[C@H]3OCCC[C@H]32)c1` it was -2.41%; in that of `Cc1c[nH]c(CN2CCC3(CCCN(Cc4ccc(F)c(F)c4)C3)C2)n1` (stereo not drawn), 42.2%.
As for `N#CC1(C(=O)N2C[C@H](Nc3ccnc(N)n3)[C@@H](C3CC3)C2)CCOCC1`, the INHIBITION is reported as 26.9%.
In the case of `O=C(CC1CC1)N1CCO[C@H]2[C@H](OCCCn3cccn3)CC[C@@H]21` it was 55%; in that of `O=C(c1ccccc1)C1CCN(c2cncc(-n3cccn3)n2)CC1`, 74.8%; in that of `CCOCC(=O)Nc1nccn1Cc1ccc(Br)cc1`, 45.2%.
Turning to `Cc1ccc(CC(=O)N2CCCC2Cn2nc(C)cc2C)cn1` (stereo not drawn), the INHIBITION is given as 33.7%.
The figure for `Cc1nc2ccccc2nc1CN1CCc2c(nc(C3CC3)n2C)C1` is -12.2%.
For `O=C(Nc1ccnc2ccnn12)c1ccc(N2CCC(O)CC2)cc1`, the INHIBITION was 38.1%.
In the case of `COCCNC(=O)C[C@@H]1COC[C@H]2CN(Cc3cccnc3)C[C@@H]12` it was 40.5%.
The figure for `CCOCC(=O)N1CCOCC2(CCN(c3ncccn3)C2)C1` (stereo not drawn) is 14.5%; for `CNC(=O)C(C)(C)N1CCC[C@H]1C(=O)NCCN1CCCC1` it is -84.9%; for `Cc1cc(C)c2c(NCC3(O)CCCCC3)ncnc2n1` it is 36.6%.
In the case of `CN(C)CCNC(=O)c1cc(-c2cnc(N3CCOCC3)nc2)cn1C` it was 19.4%.
For the compound `COc1cc(C)c(S(=O)(=O)CC(=O)N(C)C2CC2)cc1OC`, the INHIBITION was found to be 50.4%.
Regarding `Cc1ccc(NC(=O)Nc2cnc(N3CCN(C)CC3)nc2)cc1`, the INHIBITION is 37.4%.
For `C=C(C)CSc1nnc(CCNC(=O)OC(C)(C)C)o1`, the INHIBITION stood at -0.532%.
The figure for `CN(C)CCOCc1nnc2n1CCN(Cc1ccco1)C2` is -13.7%; for `CCN1CC(C(=O)NCCn2cccc2)CCC1=O` (stereo not drawn) it is 44.8%; for `CC(C)COCCC(=O)NCCC(=O)N1CCN(c2ccccn2)CC1` it is 56.6%.
The figure for `CC(C)N1CCCC2(CCN(Cc3nncn3C(C)C)C2)C1=O` (stereo not drawn) is -27.4%; for `CC(Cc1ccco1)NC(=O)NCc1ncnn1C` (stereo not drawn) it is 86.2%.
In the case of `CNC(=O)c1sccc1S(=O)(=O)Nc1ccc(C)cc1` it was 61.1%; in that of `COC(=O)COc1c(F)cc(Br)cc1C(C)=O`, 8.24%; in that of `O=C(CSC1=NS(=O)(=O)c2cc(Cl)ccc2N1)c1ccccc1`, 11.8%.
On to `CCCn1ncc2c(C(=O)Nc3cnn(CC)c3C)cc(C3CC3)nc21`, for which the INHIBITION was found to be -9.98%.
As for `COc1nn(C)c2c1CCCN(C(=O)c1cccn1C)C2`, the INHIBITION came out at 8.67%.
Regarding `CN(CC(=O)N1CCc2[nH]c3ccccc3c2C1)CC1OCCO1`, the INHIBITION was found to be 22.9%.
In the case of `COc1c(CNC2(c3noc(C)n3)CCC2)c(C(C)C)nn1C` it was -113%.
In the case of `CN(C1CCCCC1)S(=O)(=O)N1CCN(Cc2ccco2)CC1` it was 40%; in that of `CN(C)CCN1CCOCC2(CCN(Cc3ccc[nH]3)CC2)C1`, -7.94%.
The figure for `O=C(Nc1ccc(CCN2CCC(O)CC2)cc1)C1CCCCC1` is 29.2%; for `NC(=O)c1ccc(CNC2CC2)cc1` it is -30.1%; for `CC(C)n1ccnc1CN1CCCN(C(=O)c2cnc[nH]2)CC1` it is 46.3%.
Regarding `Cc1ccc(CN2CC[C@@H](NC(=O)c3cccnc3)[C@H](O)C2)s1`, the INHIBITION is -10.9%.
Consider `CC(C(=O)N1CCN(C)CC1)n1cc(Br)cn1` (stereo not drawn), for which the INHIBITION is recorded as 21.7%.
The figure for `CCCSc1nn(CCCN(C)C)c2nc3sc(C)c(CC)c3c(=O)n12` is 11.6%; for `O=C(c1ccc[nH]1)N1CCc2c(cccc2S(=O)(=O)N2CCOCC2)C1` it is 22.2%.
For `CN(Cc1nc2c(cnn2C)c(=O)[nH]1)Cc1ccco1`, the INHIBITION turned out to be -5.07%.
